Only some compounds are listed: those with a hit (about 18% of all), similar ones and a draw of the others.
RORgamma inh = inhibitors of mouse ROR gamma transcriptional activity; AID 2551; Potency, µM (series often up to 53.6 µM), usual class: inhibitors; Drosophila S2 Gal4-RORgamma UAS-luciferase reporter, 20 h; 310,000 compounds, 5.4% hits; P51450; note: nearly all actives have a fitted effect of over 60% in size
Target sequence (P51450 whole entry, looked up, the tested form may be a part): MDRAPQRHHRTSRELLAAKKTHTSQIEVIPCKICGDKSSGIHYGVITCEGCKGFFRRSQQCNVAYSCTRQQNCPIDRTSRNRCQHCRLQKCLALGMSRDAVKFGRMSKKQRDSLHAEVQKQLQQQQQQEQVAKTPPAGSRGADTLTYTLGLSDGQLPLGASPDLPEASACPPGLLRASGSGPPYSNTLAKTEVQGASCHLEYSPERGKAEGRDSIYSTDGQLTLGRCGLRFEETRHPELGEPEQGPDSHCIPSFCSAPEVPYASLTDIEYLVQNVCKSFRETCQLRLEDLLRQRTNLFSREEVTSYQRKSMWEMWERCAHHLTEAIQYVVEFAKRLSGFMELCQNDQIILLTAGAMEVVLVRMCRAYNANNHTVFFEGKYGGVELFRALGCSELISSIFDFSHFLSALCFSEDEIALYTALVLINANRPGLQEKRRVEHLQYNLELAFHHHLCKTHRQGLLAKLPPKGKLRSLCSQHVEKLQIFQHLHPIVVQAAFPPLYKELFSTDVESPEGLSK
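Compounds are pin-transferred onto Drosophila Schneider cells expressing a copper-inducible Gal4–ROR gamma transactivation domain fusion. After 1 hr, copper sulfate is added to 700 uM final; luciferase is read 20 hr later.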
TDP1 cell CPT = DT40-hTDP1 cell growth loss with CPT. Potency, µM (titrated, usually from 46.2 µM), actives largely listed as inhibitors. 420,000 compounds, 12% hits. chicken DT40 Tdp1-/-;hTDP1 cells + 20 nM CPT, ATP luminescence, 48 h; note: nearly all actives have a fitted effect of over 55% in size
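Chicken DT40 Tdp1-/- cells complemented with human TDP1, 400 cells/well, exposed to compounds plus 20 nM camptothecin for at least 48 h at 37 C; viability read as ATP content by CellTiter-Glo luminescence.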
LDHA inh = blocks human lactate dehydrogenase A; purified LDHA, NADH/diaphorase-resazurin fluorescence; stronger effect = lower value; 480,000 compounds, 0.15% hits; activity change, % (values are at about 110 or 230 µM); in the data active = activity change below about -30%; inconclusive = mostly about -25% to -30%
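Enzyme activity of human lactate dehydrogenase 5 (2 nM; 0.06 mM NADH, 0.2 mM pyruvate, 5 min, RT) is measured via a resazurin/diaphorase fluorescence readout of residual NADH.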
IL1B secr inh = inhibitors of inflammasome signaling (IL-1 beta secretion); THP-1 LPS/ATP IL-1B secretion, AlphaLISA, 16 h; stronger effect = lower value; activity change, % at 57.5 µM; 360,000 compounds, 4.7% hits; AID 743279; in the data active = activity change below about -50%; inconclusive = mostly about -30% to -49%
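THP-1 cells pretreated 1 hr with compounds (up to 57.5 uM final), then stimulated with LPS (250 ng/mL final) plus ATP (1.25 mM final); secreted IL-1B measured by AlphaLISA after 16 hr, decreased signal indicating inhibition.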
TDP1 cell noCPT = qHTS for Inhibitors of human tyrosyl-DNA phosphodiesterase 1 (TDP1): qHTS in cells in absence of CPT; 420,000 compounds, 15% hits; Potency, µM (doses to about 46.2 µM), most hits filed as inhibitors; DT40 Tdp1-/- hTDP1 cells, no CPT, ATP luminescence, 48 h; AID 686978, 2013; note: nearly all actives have a fitted effect of over 55% in size
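No-CPT arm: Tdp1-/-;hTDP1 DT40 cells (400/well) plus compounds, incubated ≥48 hr at 37 °C. Readout CellTiter-Glo luminescence.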
VP16 counter = Gal4-VP16 reporter inhibition counter-screen. Potency, µM (highest dose often 53.6 µM), most hits filed as inhibitors. 310,000 compounds, 3.5% hits. Drosophila S2 Gal4-VP16 UAS-luciferase, luminescence, 20 h;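 note: Gal4-VP16 expression switched on by copper sulfate through the metallothionein promoter; nearly all actives have a fitted effect of over 50% in size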
Numbers stand for hits; - = inactive; ? = inconclusive; . = not tested or not shown. Unless noted, calls come from the whole dose curve; as a rule, active = well fitted curve in the direction sought with a large enough effect; inconclusive = small, poorly fitted or top-dose-only effect, or another doubt; inactive = no such curve, though single readings can be large; an effect the other way counts as inactive or inconclusive.

SMILES | RORgamma inh | TDP1 cell CPT | LDHA inh | IL1B secr inh | TDP1 cell noCPT | VP16 counter
Cc1ccc(CC(=O)NC2CCCCC2C)cc1 (stereo not drawn) | . | . | - | . | . | .
Cc1c(CCOC(=O)c2ccc(N3CCOCC3)c([N+](=O)[O-])c2)sc[n+]1CC#N | - | 4.6µM | - | -102 | 2.6µM | -
COc1cc(/C=C/c2nc3ccccc3s2)cc(OC)c1 | . | . | - | . | . | .
COc1ccc(OC)c(NC(=O)CSC2=NN3CCCC(=O)N=C3S2)c1 | - | ? | - | - | ? | -
COc1ccc(-c2noc(C3CCCN(C(=O)c4cccc(C)c4)C3)n2)cc1 (stereo not drawn) | - | 16µM | - | ? | 16µM | -
CCCCCC(=O)Nc1cc(N(C)C)nc2ccccc12 | - | ? | - | - | ? | -
CCN1CCN(C(c2ccccn2)c2c(NC(=O)c3ccccc3)sc(C)c2C)CC1 (stereo not drawn) | - | 8.2µM | - | ? | 8.2µM | -
Cc1ccc(C(=O)NCC(c2ccco2)S(=O)(=O)c2ccc(Cl)cc2)cc1C (stereo not drawn) | . | 16.4µM | - | . | 20.6µM | .
O=[N+]([O-])c1ccc(Sc2cccc3cccnc23)c([N+](=O)[O-])c1 | 7.1µM | 4.6µM | - | - | 4.6µM | 7.1µM
S=C(Nc1ccc(Cl)cc1)NC1CC2CCCC(C1)N2C1CC1 (stereo not drawn) | ? | ? | - | ? | ? | 3.98µM
O=C(O)C1CCC(C(=O)O)CC1 (stereo not drawn) | . | . | - | . | . | .
COc1ccc(/C=C/c2ccc3cccc(O)c3n2)cc1Br | 2µM | 5.8µM | - | - | 5.17µM | 3.16µM
N#Cc1ccc(Oc2cccc(N)c2)cc1 | . | . | - | . | . | .
Cc1ccc(CN2CCC(CNC(=O)CCc3nnc4ccc(N5CCCCC5)nn34)C2)cc1 (stereo not drawn) | . | . | - | . | . | .
CC(C)Oc1ccccc1CN1C(=O)C(=O)c2ccccc21 | . | . | - | . | . | .
CCOc1ccc(-c2nc(CSc3nc4c(=O)[nH]cnc4n3C)c(C)o2)cc1OC | . | . | - | . | . | .
COc1ccc(/C(C#N)=C/c2cc(Br)c(OCCOc3ccccc3)c(OC)c2)cc1OC | . | . | - | . | . | .
CCn1c(=O)c2cc(C(=O)NC(C)C)sc2c2ccccc21 | - | ? | - | - | ? | -
COCc1ccc(CN2CCc3c([nH]c4ccccc34)C2C(C)(C)C)o1 (stereo not drawn) | 11µM | ? | - | -53 | ? | ?
O=C(CCCSc1nc2ccccc2[nH]1)NCc1ccc(Cl)cc1 | ? | ? | - | - | ? | -
CN(C)C(CNC(=O)c1ccc2ccccc2n1)c1ccccc1 (stereo not drawn) | - | ? | - | - | 18µM | -
C=CC[C@@H](CC(=O)N(CCO)Cc1ccccc1)C(=O)N[C@@H](COC(=O)[C@@H](CC=C)CC(=O)OC(C)(C)C)Cc1c[nH]c2ccccc12 | . | 26µM | - | -62 | 21µM | .
COc1cc(C(=O)N(Cc2cccnc2)Cc2cc3cc(C)ccc3[nH]c2=O)cc(OC)c1OC | . | . | - | . | . | .
O=C(Nc1ccc(Cl)cc1C(F)(F)F)c1ccc(-c2ccccc2)cc1 | . | . | - | . | . | .
c1cc(CNCCN2CCCC2)cs1 | . | . | - | . | . | .
SMILES | RORgamma inh | TDP1 cell CPT | LDHA inh | IL1B secr inh | TDP1 cell noCPT | VP16 counter
Cc1ccc(C)c(NC(=O)Nc2ccc(-c3cn4cccnc4n3)cc2)c1 | . | . | - | . | . | .
CCCOc1ccc(-c2nc(C#N)c(NCCN(C)C)o2)cc1 | . | . | -32 | . | . | .
N#Cc1ccnc(Sc2ccc(Cl)cc2)c1 | . | . | - | . | . | .
CONC(=O)c1ccccc1Cc1ccccc1 | . | . | - | . | . | .
O=C(c1ccc(CS(=O)c2ccccc2Cl)o1)N1CCOCC1 (stereo not drawn) | - | - | - | - | - | -
O=C(CCN1C(=O)S/C(=C\c2ccccc2)C1=O)N1CCOCC1 | . | ? | - | -80.1 | - | .
COc1ccc(-c2c(-c3cc(OC)cc(OC)c3)n(C)c3ccc(-c4ccc(SC)cc4)cc23)cc1 | . | - | - | - | - | .
N#Cc1cc2c(nc1N1CCN(C(C(=O)O)c3c[nH]c4ccc(Cl)cc34)CC1)CCCC2 (stereo not drawn) | . | . | - | . | . | .
COc1ccc(CCNC(=O)c2cn3ccc(C)cc3n2)cc1OC | - | ? | - | - | 16.4µM | -
Fc1ccccc1-n1c(-c2ccc3ccccc3n2)n[nH]c1=S | 1.41µM | ? | - | - | ? | ?
CCc1nnsc1C(=O)NCC1(c2ccc(F)cc2)CCCC1 | . | . | - | . | . | .
CCn1c(SCC(=O)Nc2ccc(C(C)=O)cc2)nc2nc3c(cc2c1=O)CCCC3 | ? | ? | - | -54.6 | ? | ?
COc1ccc(NC(=O)Nc2ccccc2SC)cc1 | - | ? | - | - | - | -
CCC(=O)Nc1nc2ccc3sc(C)nc3c2s1 | - | 18.4µM | - | - | 23.1µM | -
Cc1c(C(=O)N2CCCC2)sc(NC(=O)c2ccc(Cl)cc2)c1C#N | ? | - | - | - | ? | -
CCOc1ccc(OCC)c(NC(=O)CCC(=O)N2CCOc3ccccc32)c1 | . | 25.9µM | - | . | 25.9µM | .
Cc1ccc(C(=O)NC(=S)NNC(=O)CC#N)cc1 | 10µM | - | - | - | - | -
CCOc1ccc(CCN2C(=S)N([C@@H](CC(C)C)CN3CCC[C@@H]3CN3C(=S)NC[C@@H]3CC(C)C)C[C@@H]2Cc2ccc(O)cc2)cc1 | . | 9.2µM | - | . | 11.6µM | .
CCOc1ccc(-c2cnc3n2CCC3)cc1 | 15.8µM | ? | - | - | ? | -
Cc1cccc(NC(=O)Nc2cccc3ccccc23)c1 | - | - | - | - | - | -
COc1ccccc1C(=O)NCC(=O)N1CCN(C/C=C/c2ccccc2)CC1 | . | ? | - | - | ? | .
CCc1ccccc1NC(=O)Cn1c(=O)n(-c2ccc(C)c(C)c2)c(=O)c2oc3ccccc3c21 | . | 14.6µM | - | . | ? | .
COC(=O)c1cc(Br)ccc1N(Cc1cc(OC)cc(OC)c1)S(C)(=O)=O | . | ? | - | - | 16µM | .
